Assay results published in PubChem BioAssay (Tox21).
Records with an inconclusive call do not appear. Active and inactive are the calls of the source. Unless noted, calls follow the shape of the full dose curve.

Key:
[1] = qHTS assay to identify small molecule antagonists of the estrogen receptor beta (ER-beta) signaling pathway - cell viability counter screen (AID 1259382; active = well fitted curve in the direction sought with a large enough effect in the repeat runs; an effect the other way counts as inactive or inconclusive; also: series mostly up to about 92 µM; nearly all actives have a fitted effect of over 55% in size)
In short: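 Agonist-stimulated (1nM E2) ER-beta-UAS-bla HEK293T cells are incubated with library compounds for 16 hr at 37C. Cell viability is then assessed in the reporter-assay wells by adding CellTiter-Glo and reading luminescence after 30 min.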

[2] = molecular target: Estrogen receptor (Homo sapiens) (UniProt P03372); assay: qHTS assay to identify small molecule agonists of the estrogen receptor alpha (ER-alpha) signaling pathway in the presence of an antagonist (AID 1259383); also: top concentration of the series differs between compounds; nearly all actives have a fitted effect of over 15% in size
Estrogen receptor (Homo sapiens), sequence (P03372 whole entry, looked up): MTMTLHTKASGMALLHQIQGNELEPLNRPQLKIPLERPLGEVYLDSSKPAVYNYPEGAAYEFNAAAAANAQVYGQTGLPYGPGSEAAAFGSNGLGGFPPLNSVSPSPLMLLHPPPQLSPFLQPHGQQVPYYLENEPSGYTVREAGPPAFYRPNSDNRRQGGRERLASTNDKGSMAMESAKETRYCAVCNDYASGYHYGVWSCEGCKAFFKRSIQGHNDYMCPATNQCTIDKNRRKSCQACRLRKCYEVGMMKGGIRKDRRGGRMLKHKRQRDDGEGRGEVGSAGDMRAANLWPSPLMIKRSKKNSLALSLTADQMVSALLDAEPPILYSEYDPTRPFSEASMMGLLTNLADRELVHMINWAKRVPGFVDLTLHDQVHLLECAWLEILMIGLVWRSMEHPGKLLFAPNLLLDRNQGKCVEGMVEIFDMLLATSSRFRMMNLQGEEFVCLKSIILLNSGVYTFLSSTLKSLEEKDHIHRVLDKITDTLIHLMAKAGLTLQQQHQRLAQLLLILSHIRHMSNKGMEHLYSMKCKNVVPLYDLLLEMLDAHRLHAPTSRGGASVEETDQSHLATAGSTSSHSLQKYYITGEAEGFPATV
In short: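 Using VM7Luc4E2 cells seeded 24hr before treatment, antagonist ICI-182,780 (10.0nM final) was added, followed by compounds at 15 concentrations. Plates incubated 22hr; ONE-Glo luminescence quantified reporter activity.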

[3] = qHTS assay to identify small molecule agonists or antagonists of the thyroid stimulating hormone receptor (TSHR) signaling pathway - wild type cell line counter screen (AID 1259384)
In short: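 Wild-type HEK293 cells were plated 18 h at 37 C/5% CO2, pin-dosed with compound plus Ro20-1724 medium, held 30 min at room temperature, then given cAMP-d2 and anti-cAMP-cryptate; fluorescence was read after 1 h. Fifteen concentrations, triplicate.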

[4] = molecular target: Thyrotropin receptor (Homo sapiens) (UniProt P16473); assay: qHTS assay to identify small molecule antagonists of the thyroid stimulating hormone receptor (TSHR) signaling pathway (AID 1259385); also: nearly all actives have a fitted effect of over 20% in size
Thyrotropin receptor (Homo sapiens), sequence (P16473 whole entry, looked up): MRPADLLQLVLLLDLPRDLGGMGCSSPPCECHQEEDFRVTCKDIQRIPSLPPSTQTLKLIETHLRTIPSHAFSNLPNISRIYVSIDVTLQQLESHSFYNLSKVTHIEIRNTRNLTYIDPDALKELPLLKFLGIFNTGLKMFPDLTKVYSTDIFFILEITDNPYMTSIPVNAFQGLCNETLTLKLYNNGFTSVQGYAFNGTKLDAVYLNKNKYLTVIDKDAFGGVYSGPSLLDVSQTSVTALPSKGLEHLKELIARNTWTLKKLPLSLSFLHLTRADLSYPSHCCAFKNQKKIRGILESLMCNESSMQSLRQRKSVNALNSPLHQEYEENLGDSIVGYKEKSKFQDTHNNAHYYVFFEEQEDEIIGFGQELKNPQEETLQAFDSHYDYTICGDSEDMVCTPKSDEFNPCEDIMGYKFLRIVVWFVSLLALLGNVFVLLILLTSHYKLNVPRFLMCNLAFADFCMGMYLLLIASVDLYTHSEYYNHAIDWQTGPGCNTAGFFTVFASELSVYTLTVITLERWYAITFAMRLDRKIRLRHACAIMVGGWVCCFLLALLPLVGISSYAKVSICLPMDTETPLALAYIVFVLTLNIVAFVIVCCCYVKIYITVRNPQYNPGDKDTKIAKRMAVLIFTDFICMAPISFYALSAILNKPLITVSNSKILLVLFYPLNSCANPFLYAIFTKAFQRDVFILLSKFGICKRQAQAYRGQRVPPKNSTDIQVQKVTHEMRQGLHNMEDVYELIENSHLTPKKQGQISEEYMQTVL
In short: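 TSHR-HEK293 cells were plated and held 18 h at 37C/5% CO2, then given compound plus Ro20-1724 and stimulated with TSH at 1.5 ng/mL final. After 30 min at room temperature, cAMP was detected with cAMP-d2/anti-cAMP-cryptate (1 h) by fluorescence.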

[5] = qHTS assay to identify small molecule agonists of the estrogen receptor alpha (ER-alpha) signaling pathway in the presence of an antagonist - cell viability counter screen (AID 1259386; active = well fitted curve in the direction sought with a large enough effect in the repeat runs; an effect the other way counts as inactive or inconclusive;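 also: series mostly up to about 92 µM; cells exposed to compounds for 22 h at 37 °C before the viability read; nearly all actives have a fitted effect of over 30% in size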)
In short: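 ICI-182,780 at 10.0nM final accompanies the compound titration (15 concentrations, 22hr, 37C) on VM7Luc4E2 cells. The CellTiter-Fluor fluorescence readout runs in the same wells as the luciferase assay.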

[6] = molecular target: Progesterone receptor (Homo sapiens) (UniProt P06401); assay: qHTS assay to identify small molecule agonists of the progesterone receptor (PR) signaling pathway (AID 1346784); also: nearly all actives have a fitted effect of over 30% in size; also: potency is read from the fitted curve at half-maximal effect
Progesterone receptor (Homo sapiens), sequence (P06401 whole entry, looked up): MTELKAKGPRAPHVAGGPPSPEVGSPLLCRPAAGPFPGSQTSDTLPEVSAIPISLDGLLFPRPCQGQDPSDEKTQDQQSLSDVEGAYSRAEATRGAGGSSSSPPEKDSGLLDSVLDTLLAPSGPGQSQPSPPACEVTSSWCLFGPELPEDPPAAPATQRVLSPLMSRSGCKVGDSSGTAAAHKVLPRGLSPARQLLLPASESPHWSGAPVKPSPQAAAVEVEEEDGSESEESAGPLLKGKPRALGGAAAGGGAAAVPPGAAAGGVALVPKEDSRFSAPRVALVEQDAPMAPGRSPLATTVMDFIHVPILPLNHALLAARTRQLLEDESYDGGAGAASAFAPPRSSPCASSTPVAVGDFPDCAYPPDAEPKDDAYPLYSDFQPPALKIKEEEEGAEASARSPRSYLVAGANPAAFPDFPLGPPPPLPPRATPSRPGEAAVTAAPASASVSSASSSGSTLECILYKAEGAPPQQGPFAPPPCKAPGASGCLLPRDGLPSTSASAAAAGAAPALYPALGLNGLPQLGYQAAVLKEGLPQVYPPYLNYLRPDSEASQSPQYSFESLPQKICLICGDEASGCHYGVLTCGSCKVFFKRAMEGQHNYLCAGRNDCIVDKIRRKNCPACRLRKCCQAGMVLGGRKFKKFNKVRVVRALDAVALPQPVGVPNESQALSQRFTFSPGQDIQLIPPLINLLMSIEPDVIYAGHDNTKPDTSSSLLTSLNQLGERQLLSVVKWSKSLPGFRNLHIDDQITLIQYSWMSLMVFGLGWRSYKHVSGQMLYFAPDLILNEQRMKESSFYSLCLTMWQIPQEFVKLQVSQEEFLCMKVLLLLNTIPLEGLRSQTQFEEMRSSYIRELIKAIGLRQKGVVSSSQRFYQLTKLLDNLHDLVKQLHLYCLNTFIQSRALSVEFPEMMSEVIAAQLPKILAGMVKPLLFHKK
In short: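 PR-UAS-bla HEK 293T cells (beta-lactamase reporter under UAS) in 2% charcoal-stripped FBS, dosed with 23 nL compound after 6 hr, incubated 16hr at 37C. LiveBLAzer B/G FRET substrate added, fluorescence read after 2 hours.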

[7] = molecular target: Progesterone receptor (Homo sapiens) (UniProt P06401); assay: qHTS assay to identify small molecule antagonists of the progesterone receptor (PR) signaling pathway (AID 1346795; active = well fitted inhibition curve with a large enough effect in the signal ratio in the repeat runs, not every such curve was filed as active; the % refers to the signal ratio)
In short: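 PR-UAS-bla HEK293T cells with beta-lactamase reporter under UAS control, in 2% charcoal-stripped FBS, treated with compounds plus 1 nM promegestone (R5020, final) for 16 hr at 37C. Read-out: FRET beta-lactamase substrate fluorescence after 2 hr at room temperature.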

[8] = qHTS assay to identify small molecule antagonists of the progesterone receptor (PR) signaling pathway - cell viability counter screen (AID 1346798; active = well fitted curve in the direction sought with a large enough effect in the repeat runs; an effect the other way counts as inactive or inconclusive; also: series mostly up to about 92 µM; nearly all actives have a fitted effect of over 50% in size)
In short: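 PR-UAS-bla HEK293T cells, 3,000/well in 2% charcoal-stripped FBS medium, dosed with compounds plus R5020 agonist and incubated 16 h at 37C. Viability then measured in the same wells by CellTiter-Glo luminescence after 30 min at RT.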

[9] = qHTS assay to identify small molecule agonists of the progesterone receptor (PR) signaling pathway - cell viability counter screen (AID 1346799); also: nearly all actives have a fitted effect of over 45% in size
In short: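 Counter screen in the PR-UAS-bla HEK293T wells (2% charcoal-stripped FBS, 16 h compound exposure at 37 C) after the bla read. CellTiter-Glo added, 30 min at room temperature, luminescence read as cell viability.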

[10] = qHTS assay to identify small molecule antagonists of the TGF-beta/Smad signaling pathway - cell viability counter screen (AID 1346824; active = well fitted curve in the direction sought with a large enough effect in the repeat runs; an effect the other way counts as inactive or inconclusive; also: nearly all actives have a fitted effect of over 50% in size)
In short: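 SBE-bla HEK 293T cells were plated overnight at 37 C, then given compounds in DMSO plus TGF-beta1 (added as 0.25 ng/mL solution) for 5 hr. After the bla read, CellTiter-Glo was added to the same wells and luminescence read after 30 min at room temperature.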
% is scaled to controls: 0 for no effect and ±100 for the full control effect.

C=CCCCCCCCCCCC
inactive: activity change, negative = cytotoxicity [1] 4.44% [at 8.39 µM] | activation [2] 0.334% [at 8.39 µM] | cAMP activity change [3] 1.9% [at 8.39 µM] | activity change, negative = inhibition [4] 3.13% [at 8.39 µM] | activity change, negative = cytotoxicity [5] -2.37% [at 8.39 µM] | activation [6] -0.805% [at 8.39 µM] | activity change, negative = inhibition [7] 5.07% [at 8.39 µM] | activity change, negative = cytotoxicity [8] -5.87% [at 8.39 µM] | activity change, negative = cytotoxicity [9] -1.19% [at 8.39 µM] | viability change, negative = cytotoxic [10] 12.5% [at 6.97 µM]

Nc1ccc(S(=O)(=O)Nc2ccccn2)cc1
inactive: outcome [1] | outcome [2] | outcome [3] | outcome [4] | Potency [5] | Potency [6] | Potency [7] | Potency [8] | Potency [9] | outcome [10]

Cc1nc2ccccc2c(=O)o1
inactive: outcome [1] | outcome [2] | outcome [3] | Potency [5] | Potency [6] | Potency [7] | Potency [8] | Potency [9] | outcome [10]

CN(C)CCOCCN(C)CCO
inactive: outcome [1] | outcome [2] | outcome [3] | outcome [4] | Potency [5] | Potency [6] | Potency [7] | Potency [8] | outcome [10]

COc1cccc2sc(N)nc12
active: Potency [6] 43.5 µM
inactive: outcome [1] | outcome [2] | outcome [3] | outcome [4] | Potency [5] | Potency [7] | Potency [8] | Potency [9] | outcome [10]

CCN(CCO)c1cccc(C)c1
inactive: outcome [1] | outcome [2] | outcome [3] | outcome [4] | Potency [5] | Potency [6] | Potency [8] | outcome [10]

CCCCCCCCCCC
inactive: outcome [1] | outcome [2] | outcome [3] | outcome [4] | Potency [5] | Potency [6] | Potency [7] | outcome [10]

CC(=O)Nc1ncc([N+](=O)[O-])s1
inactive: outcome [1] | outcome [2] | outcome [3] | outcome [4] | Potency [6] | Potency [7] | Potency [8] | outcome [10]

O=C(COCCOCCOCC(=O)Nc1c(I)cc(I)c(C(=O)O)c1I)Nc1c(I)cc(I)c(C(=O)O)c1I
inactive: outcome [1] | outcome [2] | outcome [3] | outcome [4] | Potency [5] | Potency [6] | Potency [7] | Potency [8] | outcome [10]

Cc1nc([N+](=O)[O-])cn1-c1ccc([N+](=O)[O-])cc1
inactive: outcome [1] | outcome [2] | outcome [3] | Potency [5] | Potency [6] | Potency [7] | Potency [8] | Potency [9] | outcome [10]

Nc1ccc(C(=O)OCC(O)CO)cc1 (stereo not drawn)
inactive: outcome [1] | outcome [2] | outcome [3] | outcome [4] | Potency [5] | Potency [6] | Potency [7] | Potency [8] | outcome [10]

CO[Si](CCCS)(OC)OC
inactive: outcome [1] | outcome [2] | outcome [3] | outcome [4] | Potency [5] | Potency [6] | Potency [7] | Potency [8] | outcome [10]
